Measurements: the supplement of paper PMC6555819

What follows are sequences tested on VDR:RXRa (NR concentration 270 nM, RXRa partner concentration 90 nM) (assay: PBM binding z-score (relative to random genomic background probes); higher = stronger binding; sequences stand for … in GC…GCGATTGACAGCGTAGAATGAAGG).
Method: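 Protein-binding microarray (Agilent 4x180K custom design, double-stranded 60-nt probes: 5' GC cap, 34-nt variable region, 24-nt constant primer region; full probe sequence given). Purified or IVT nuclear receptor:RXRα heterodimers (3:1 NR:RXRα, mostly 270:90 nM) or homodimers were incubated for 1 h in PBS with 2% milk and no ligand, then detected with Alexa488 antibodies. Fluorescence from o1-orientation probes (~5 replicates averaged) was converted to z-scores against 500 random hg19 background probes. Variable regions are seed direct-repeat (DR0–DR5) sites, all their single-nucleotide variants and half-site ablations.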

Sequence	PBM binding z-score
AGTCAAAGTTCATCTAGGTAACGTAAGATATGCT	4.59
CGTCCAAGGTCAGCAGGGCAGTGAAAGCGACGTG	2.87
GCTCGGAGGACCAGGTCAGAGCTTTGTCCGTAGA	-0.322
CCTATTAGGTGACCATAAGGGCAACCGAAGCTCG	0.646
TCTATTAGTTGAAGGGCAACCGTCGAGTCCGTTT	0.884
CCTTACGGGTCAAGGTTCTAGCACGGGTGGTACG	3.1
CCTATTAGTGGACCATAAGGGCAACCGAAGCTCG	0.134
ACTAGCAGGCCAAGTTAGGGTCACTCAAACAAAG	3.15
CCTGCTAGGTTATGGTCAGCTAATCTACAGTATG	-0.216
GCTCGCAGGACAAGGTCAGAGCTTTGTCCGTAGA	0.842
TCTATTAGTTGATTAGTGCAACCGAAACAGCGGA	0.827
TCTAGTTGGTCAAAGTTCACACACTCGAAATGCG	4.44
ATCTCTAGGTAAGCCTCAGTTCAGTGAAGAACGC	0.546
GCTAGTTGGTCAGTAACAGGTCACACACCGGTCG	1.68
TCTAGCAGGCCAGTGGGTCACTCAAGAGGTACGG	0.297
CCGACTGGGGCAAGGTGACCATAACGCACAGCCA	-0.586
TAGCCTAGGTCATTGGGCGAGTATAGTACGCATC	2.14
CCTATCAGTTGACCATAAGGGCAACCGAAGCTCG	0.912
CCGACTGGGGCTTAAGGTTACCATAAGCCAGCCC	-0.156
ATCGAAAGGCCGAGGTGAGTATAGAGAAAGGGAA	-0.47

Sequence	PBM binding z-score
TCATATAGGTAAAGGTGTAAGTCGAACGATATGA	0.297
TCATATAGGGAAAGGTGAAAGTCGAACGATATGA	0.965
CCTACTGGGCCATCAGGTCATTAATATCAACGTT	1.49
TCTCGTAGGACACGAAAGGTCAGAGCTCGACATC	3.09
TCTCGGAGGACACGACGGTCAGAGCTTTCCAGAG	-0.164
CCGACTGGGACAAGGTTACCATAACGCACAGCCA	0.2
CGAACTAGGTCAGTACAGGACAGTGAAGGATGAT	0.713
GCTCGGAGGACAAGCTCAGAGCTTTGTCCGTAGA	-0.646
AGAATGAGGTTATTAAGATCAGGAAATTGCGGTC	2.43
CCTAGTTGGGCAAGGTCACACACGCTATAGGTAC	3.84
GCTAGCAGGCCATTTGGGTGACTCAATGACGGGC	-0.749
AGAAGGAGGTTACCAAAGATCAGGGAAACGCTTG	0.838
CCGACTCGGGCAGAAAGGTTACCATACCATCCGG	0.699
TCATATAGGTAAAGGTGAAAGTGGAACGATATGA	1.05
CTCGAAAGGTCGGGCTCAGGTGAGTATACCAAAC	1.5
AGAATGAGGTTATTAAGATCCGGGAATTGCGGTC	1.08
TCTCGGAGGACACGAAAGGTCAGAGCACGACATC	3.41
ATATGTAGGTTACATCCGGGTGATTCAGGCTATG	0.753
CCGACTGGGGCAGAAACGTTACCATACCATCCGG	-0.901
CTACCGAGGTGAACAAGGTCGTTGATTACTATTC	6.42
